VP16 counter – inhibits Gal4-VP16 luciferase reporter, ROR gamma counter-screen; Drosophila S2 Gal4-VP16 UAS-luciferase, luminescence, 20 h; Potency, µM (doses to about 53.6 µM), for the others: at the highest dose activity, negative = inhibition, hits mostly inhibitors; actives 3.5% (n = 310,000); AID 2546;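 also: Gal4-VP16 expression switched on by copper sulfate through the metallothionein promoter; potency is read from the fitted curve at half-maximal effect; nearly all actives have a fitted effect of over 50% in size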
LDHA block – LDHA (human) enzyme inhibition. purified LDHA, NADH/diaphorase-resazurin fluorescence; hits give low values. actives 0.15% (n = 480,000). activity change, % (values are at about 110 or 230 µM). P00338; in the data active = activity change below about -30%; inconclusive = mostly about -25% to -30%;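 also: plate controls were DMSO wells for no effect and wells without enzyme for full effect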
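Resorufin fluorescence (ex540/em590), read at 0 and 20 min after diaphorase/resazurin addition, reports the NADH left after a 5 min room-temperature reaction of 2 nM human LDH5 with 0.06 mM NADH and 0.2 mM pyruvate.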
RORg inh – inhibitors of mouse ROR gamma transcriptional activity; P51450; Drosophila S2 Gal4-RORgamma UAS-luciferase reporter, 20 h; Potency, µM (titrated, usually from 53.6 µM), for inactives: at the top dose activity change, negative = inhibition, usual class: inhibitors; actives 5.4% (n = 310,000); AID 2551; also: potency is read from the fitted curve at half-maximal effect; nearly all actives have a fitted effect of over 60% in size
Target sequence (P51450 whole entry, looked up, the tested form may be a part): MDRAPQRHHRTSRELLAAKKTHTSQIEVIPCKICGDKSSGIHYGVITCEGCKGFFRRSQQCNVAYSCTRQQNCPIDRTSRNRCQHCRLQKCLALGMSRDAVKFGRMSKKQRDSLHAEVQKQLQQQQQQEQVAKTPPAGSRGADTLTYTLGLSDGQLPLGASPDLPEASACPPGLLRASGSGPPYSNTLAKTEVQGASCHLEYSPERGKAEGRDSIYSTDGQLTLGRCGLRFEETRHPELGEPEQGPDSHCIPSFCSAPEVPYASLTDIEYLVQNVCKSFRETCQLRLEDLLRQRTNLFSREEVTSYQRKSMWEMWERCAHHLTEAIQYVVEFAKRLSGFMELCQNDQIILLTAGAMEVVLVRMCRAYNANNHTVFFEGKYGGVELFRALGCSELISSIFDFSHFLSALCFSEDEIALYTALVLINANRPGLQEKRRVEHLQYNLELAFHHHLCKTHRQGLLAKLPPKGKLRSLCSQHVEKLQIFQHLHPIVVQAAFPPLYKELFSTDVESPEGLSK
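Compounds are pin-transferred onto Drosophila Schneider cells expressing a copper-inducible Gal4–ROR gamma transactivation domain fusion. After 1 hr, copper sulfate is added to 700 uM final; luciferase is read 20 hr later.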
DT40 TDP1 no CPT – qHTS for Inhibitors of human tyrosyl-DNA phosphodiesterase 1 (TDP1): qHTS in cells in absence of CPT; DT40 Tdp1-/- hTDP1 cells, no CPT, ATP luminescence, 48 h; Potency, µM (top dose mostly 46.2 µM), for the others: at the top dose activity change, negative = growth inhibition, most hits filed as inhibitors; actives 15% (n = 420,000); also: potency is read from the fitted curve at half-maximal effect; nearly all actives have a fitted effect of over 55% in size
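Stably hTDP1-transfected Tdp1-null chicken DT40 cells were treated with library compounds minus camptothecin and grown for at least 48 hr at 37 °C, after which cellular ATP was quantified by luminescence.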
IL-1B inflam inh – inhibitors of inflammasome signaling (IL-1 beta secretion); THP-1 LPS/ATP IL-1B secretion, AlphaLISA, 16 h; hits give low values; activity change, % at 57.5 µM; actives 4.7% (n = 360,000); AID 743279; in the data active = activity change below about -50%; inconclusive = mostly about -30% to -49%
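Secreted IL-1B measured by AlphaLISA bead assay after 16 h compound exposure of THP-1 cells; compounds (final up to 57.5 uM) added 1 h before LPS (250 ng/mL) and ATP (1.25 mM) stimulation; lower signal means less secretion.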
TDP1 cell CPT – DT40-hTDP1 cell growth loss with CPT. chicken DT40 Tdp1-/-;hTDP1 cells + 20 nM CPT, ATP luminescence, 48 h. Potency, µM (doses to about 46.2 µM), for inactives: at the top dose activity change, negative = growth inhibition, hits mostly inhibitors. actives 12% (n = 420,000); also: potency is read from the fitted curve at half-maximal effect; nearly all actives have a fitted effect of over 55% in size
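Chicken DT40 Tdp1-/- cells complemented with human TDP1, 400 cells/well, exposed to compounds plus 20 nM camptothecin for at least 48 h at 37 C; viability read as ATP content by CellTiter-Glo luminescence.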
* marks the source's active call; other numbers are inactive results; u = inconclusive; x = not tested or not shown; [ ] = remark or other dose. Shown are actives, neighbours in structure and some others; about 18% of the full set was active somewhere. Unless noted, calls follow the shape of the dose curve; as a rule, active = well fitted curve in the direction sought with a large enough effect; inconclusive = small, poorly fitted or top-dose-only effect, or another doubt; inactive = no such curve, though single readings can be large; an effect the other way counts as inactive or inconclusive. Unless noted, % is scaled to controls: 0 for no effect and ±100 for the full control effect.

SMILES	VP16 counter	LDHA block	RORg inh	DT40 TDP1 no CPT	IL-1B inflam inh	TDP1 cell CPT
C[C@@H]1NC(=O)N[C@@H]1CCCCCC(=O)O	x	-4	x	-12%	-102*	-14%
O=C(O)c1cccc2cccc(-c3c4ccc(=O)c(O)c-4oc4c(O)c(O)ccc34)c12	x	9	x	7.3µM*	-17	10µM*
CN(C)C(=O)c1ccc(-c2nc(Nc3ccc(F)cc3)c3ccccc3n2)cc1	17%	x	21%	23µM*	x	u
Cc1cc2nc(-c3nnnn3-c3c(C)cccc3C)c(=O)[nH]c2cc1C	x	-1	x	16µM*	-1	u
CCNc1nc2c(c(=O)n(C)c(=O)n2C)n1Cc1ccc(Cl)cc1	4.5µM*	2	u	6.5µM*	17	3.7µM*
CCn1c(SCc2ccccc2F)nc2cc(S(N)(=O)=O)ccc21	x	10	x	x	x	x
CC(=O)Nc1ccc(NC(=O)c2cccc(C(=O)OC(C)C)n2)cc1	12%	-5	-23%	u	-24	-7%
O=C(CCc1ccsc1)N1CCCC(C(F)(F)F)C1 (stereo not given)	x	4	x	x	x	x
Cc1cc(C(=O)Nc2ccc3c(c2)OCCO3)ccc1[N+](=O)[O-]	u	2	21%[1.91 µM]	u	-13	-14%
Oc1ccc(/C(Cc2ccc3ccccc3n2)=N\Nc2ccccc2)c(O)c1	3%	-9	8%	23µM*	-98*	u
Cc1nc(NCc2ccccn2)c2c3c(sc2n1)CCCC3	-4%	-7	13%	21µM*	-54*	u
CCOc1ccc(-c2c(C(=O)N/N=C/c3ccc(C)s3)nnn2-c2nonc2N)cc1	2.8µM*	0	2.2µM*	u	u	u
Cc1cc(C)n(-c2nc(C)nc3sc4c(c23)CCC(C)C4)n1 (stereo not given)	6%	-2	u	-13%	6	-13%
Cc1cc(C)n(-c2ccc(C(=O)OCC(=O)Nc3ccc(S(N)(=O)=O)cc3)cc2)n1	x	-3	x	-12%	-1	u
COc1cccc(/C=C/C(=O)c2ccc(O)cc2)c1	x	7	x	x	x	x
O=C(CSc1ccccc1Cl)c1ccco1	10%	4	14%	8.2µM*	-13	21µM*
CN(C)C1(CNC(=O)Cc2c[nH]c3ccccc23)CCCCCC1	x	2	x	x	x	x
CC(C)OCCCNC(=O)Cn1ccc2c(Cl)cccc21	x	-2	x	x	x	x
Cc1ccc(-c2cc(C(=O)O)c3ccc(C)c(C)c3n2)s1	x	7	x	x	x	x
CCOC(=O)c1c(C)oc2nc(C)nc(NCC3CCN(Cc4ccc(C)cc4)CC3)c12	x	-4	x	-24%	x	u
[O-]/C(=C(\C(=S)Nc1cccc2ccccc12)[n+]1cccc(CO)c1)c1ccc(Cl)s1	7%	8	-42%	-23%	0	-23%
CC(=O)Nc1nonc1-c1nnc(SCc2ccc(F)cc2)n1C	x	-1	x	u	x	-21%
COc1ccc(CCNC(=O)c2ccc3c(c2)N(Cc2ccccc2Cl)C(=O)c2ccccc2S3)cc1OC	x	-2	x	7.3µM*	x	6.5µM*
CCOc1ccc(NCc2cccn2-c2nnc(N3CCC(C(=O)NCCc4ccc(OCC)c(OCC)c4)CC3)s2)cc1	x	4	x	8.2µM*	x	15µM*
CCS(=O)(=O)N1CCC(C(=O)c2ccc(Cl)cc2)CC1	-4%	-12	-11%	u	-8	21µM*
SMILES	VP16 counter	LDHA block	RORg inh	DT40 TDP1 no CPT	IL-1B inflam inh	TDP1 cell CPT
Cc1nnc(SCC(=O)Nc2nc3ccccc3s2)n(N)c1=O	6%	-3	14%	-2%	10	-2%
CCC(=O)Nc1ccc(N2CCOCC2)c(S(=O)(=O)Nc2ccc(Cl)cc2)c1	x	-5	x	-24%	1	u
O=C(Nn1cnc2ccccc2c1=O)C1CCCC1	x	-4	x	x	x	x
CCc1sc(C(=O)Nc2ccc3nc(C)sc3c2)cc1C	x	6	x	u	-52*	u
NC(=O)C(=O)Nc1ccccc1C(=O)NCc1cccnc1	x	-2	x	x	x	x
COC(=O)c1ccc([C@H]2[C@@H](C(=O)O)c3ccccc3C(=O)N2Cc2ccc(F)cc2)cc1	x	1	x	x	x	x
COc1ccc(Br)cc1C(=O)Nc1nc2ccc(F)cc2s1	x	-3	x	-8%	x	-5%
CCNc1nc(NC(C)(C)C)nc(N2CCCC2)n1	u	-4	-29%	u	27	18µM*
COc1ccc(C2/C=C\CN(C(=O)OCC3c4ccccc4-c4ccccc43)CC(=O)N2Cc2cccc(F)c2)cc1 (stereo not given)	-9%[40.7 µM]	-2	-24%[40.7 µM]	23µM*	2	u
O=C(CN1CCCN(Cc2ccc(F)cc2Cl)C1=O)NCc1ccccc1	-3%	-7	33%	u	12	u
Cn1c(=O)c2c(nc(N3CCOCC3)n2Cc2cccc(C(F)(F)F)c2)n(C)c1=O	x	-1	x	x	x	x
O=C1C[C@H]2C=CCc3cccc(c32)CN1Cc1ccc(Cl)cc1	x	x	x	13µM*	x	u
O=C(Cc1ccc(NC(=O)N2CCCCc3ccccc32)cc1)NCc1ccccc1Br	x	-3	x	23µM*	x	u
COc1cccc(-c2cc(C(=O)Nc3ccc(OC)cc3OC)no2)c1	x	-10	x	-15%	x	4%
C[C@@H](c1ccccc1)N1C[C@H](COCc2ccccc2)Oc2cc(N3CC[C@H](O)C3)ccc2S1(=O)=O	x	4	x	21µM*	17	u
CCn1c(=O)c2ccccc2n(CC(=O)Nc2cccc3cccnc23)c1=O	x	3	x	x	x	x
c1ccc(-c2cccc(N3CC[C@@]4(CCCNC4)C3)c2)cc1	0%	x	-23%	6.5µM*	x	8.2µM*
CC(=O)N1CC(C)Sc2ccc(S(=O)(=O)NCCc3cccc(C)c3)cc21 (stereo not given)	u	-1	54%	15µM*	3	u
COc1ccc(-c2cc(C(F)F)n3ncc(C(=O)N4CCCCC4)c3n2)cc1	-13%	-5	u	u	-28	u
CCC1NC(=S)NC(C)=C1C(=O)c1ccccc1 (stereo not given)	-21%	-1	10µM*	2%	-14	0%

Bioassay records: PubChem BioAssay, National Center for Advancing Translational Sciences (NCATS)
